From PubChem BioAssay
POLB inh: inhibitors of human DNA polymerase beta; P06746; Pol beta primer extension/strand displacement, fluorescence kinetic; Potency, µM (highest dose often 114 µM), for inactives: top-dose activity change, negative = inhibition, actives largely listed as inhibitors; 1.3% of 340,000 active; also: potency is read from the fitted curve at half-maximal effect; % is scaled to controls: 0 for no effect and ±100 for the full control effect
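Pol beta (10 nM) and compounds were preincubated 15 min at room temperature, then 50 nM substrate (final) started primer extension/strand displacement. Reads were taken at 0 and 10 min; concentration-response data were fitted to a four-parameter Hill equation.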
WRN helicase inh: blocks human WRN helicase | Q14191 | AID 651768 | Potency, µM (highest dose often 114 µM), without a hit: at the highest dose activity change, negative = inhibition, usual class: inhibitors | 0.46% of 360,000 active | WRN helicase unwinding, fluorescent forked duplex, kinetic; also: potency is read from the fitted curve at half-maximal effect; % is scaled to controls: 0 for no effect and ±100 for the full control effect; nearly all actives have a fitted effect of over 55% in size
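WRN at 20 nM final preincubated with compound 15 min at room temperature; reaction started with 100 nM fluorophore/quencher forked duplex oligonucleotide and 2 mM ATP final. Unwinding followed kinetically by red fluorescence (ex 525, em 598 nm).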
Pol kappa inh: DNA polymerase kappa (human) inhibition; Q9UBT6; Potency, µM (highest dose often 107 µM), for inactives: at the top dose activity, negative = inhibition, actives largely listed as inhibitors; AID 588579; purified Pol kappa, fluorescent DNA synthesis assay, 10 min; 0.53% of 400,000 active; also: potency is read from the fitted curve at half-maximal effect; % is scaled to controls: 0 for no effect and ±100 for the full control effect
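10 nM Pol kappa preincubated 15 min at room temperature with compounds, then reaction started with substrate at 50 nM final. Fluorescence read kinetically at 0 and 10 min; buffer-only wells served as negative control.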
Pol eta inh: DNA polymerase eta (human) inhibition; Potency, µM (top dose mostly 114 µM), without a hit: at the top dose activity change, negative = inhibition, actives largely listed as inhibitors; Q9Y253; 1.2% of 390,000 active; recombinant Pol eta, fluorescent DNA replication assay; also: potency is read from the fitted curve at half-maximal effect; % is scaled to controls: 0 for no effect and ±100 for the full control effect
Target sequence (Q9Y253 whole entry, looked up): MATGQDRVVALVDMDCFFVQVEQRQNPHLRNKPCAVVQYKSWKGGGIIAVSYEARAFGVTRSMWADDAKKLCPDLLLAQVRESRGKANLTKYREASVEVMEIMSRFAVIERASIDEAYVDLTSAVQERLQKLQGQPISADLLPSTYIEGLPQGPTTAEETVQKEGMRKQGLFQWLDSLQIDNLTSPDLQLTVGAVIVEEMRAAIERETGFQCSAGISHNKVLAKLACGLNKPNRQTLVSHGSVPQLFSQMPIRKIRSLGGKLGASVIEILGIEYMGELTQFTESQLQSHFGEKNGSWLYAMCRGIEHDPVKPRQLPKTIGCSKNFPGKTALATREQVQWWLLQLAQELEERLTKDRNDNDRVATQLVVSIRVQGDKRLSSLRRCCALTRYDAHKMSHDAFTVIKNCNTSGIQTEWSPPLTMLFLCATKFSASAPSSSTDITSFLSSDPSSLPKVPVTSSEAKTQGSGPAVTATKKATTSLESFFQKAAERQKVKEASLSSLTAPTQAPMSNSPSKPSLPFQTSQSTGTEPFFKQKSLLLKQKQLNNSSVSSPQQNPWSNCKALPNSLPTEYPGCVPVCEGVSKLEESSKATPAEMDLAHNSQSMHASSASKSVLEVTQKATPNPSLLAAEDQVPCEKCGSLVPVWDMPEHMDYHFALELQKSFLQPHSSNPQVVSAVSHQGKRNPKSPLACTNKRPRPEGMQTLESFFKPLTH
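Pol eta at 10 nM preincubated with compounds 15 min at room temperature; reaction started with fluorescent substrate (50 nM final) and read kinetically at 0 and 10 min.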
PI5P4Ka inh: inhibitors of human PI5P4K alpha. PI5P4Kalpha enzyme, ADP-Glo luminescence, 60 min; hits give low values. max response, %. 1.2% of 330,000 active; active = max response of -50% or lower; inconclusive = between -30% and -50%; inactive = -30% or higher; also: value at the top dose of about 77 µM; % is scaled to controls: 0 for no effect and ±100 for the full control effect
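ADP-Glo luminescence end-point after a 60 min room-temperature kinase reaction. PI5P4Kalpha and substrate in HEPES pH 7.4 buffer with EGTA, 0.1% CHAPS and 5% DMSO; ATP at 5 microM final.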
Pol iota inh: DNA polymerase iota (human) inhibition. Q9UNA4. Pol iota fluorescent replication assay, 10 min. Potency, µM (highest dose often 115 µM), for inactives: at the top dose activity, negative = inhibition, most hits filed as inhibitors. 1% of 390,000 active. AID 588590; also: potency is read from the fitted curve at half-maximal effect
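Fluorescent replication assay read twice, at 0 min and 10 min after adding 50 nM (final) substrate. Enzyme (10 nM) and compounds were first incubated 15 min at room temperature; enzyme-free buffer wells were negative controls.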
Numbers without * were called inactive; ? = inconclusive; · = no result given; ! = repeats disagree; [ ] = another dose, or the depositor's remark. An excerpt weighted towards active compounds, which were near 2.8% of everything screened. Unless noted, calls follow the shape of the dose curve; as a rule, active = well fitted curve in the direction sought with a large enough effect; inconclusive = small, poorly fitted or top-dose-only effect, or another doubt; inactive = no such curve, though single readings can be large; an effect the other way counts as inactive or inconclusive.

SMILES	POLB inh	WRN helicase inh	Pol kappa inh	Pol eta inh	PI5P4Ka inh	Pol iota inh
Nn1cnnc1N/N=C/c1ccc(F)cc1	-5%	2%[11.6 µM]	6%	-13%	-3	16µM*
Cc1nc2ccccc2n1-c1ccccc1	12%	3%	11%	-8%	0	4%
CC(C)C1C(C#N)=C(N)Oc2n[nH]c(-c3ccccc3)c21 (stereo unspecified)	-3%	0%	-6%	-10%	-16	14%
CCc1ccc(S(=O)(=O)Nc2ccc(Br)cn2)cc1	9%	3%[57.1 µM]	-13%	-8%	1	-21%
COc1ccc(OC(=O)N(C)C[C@@H]2OCc3cn(nn3)CCCC(=O)N([C@@H](C)CO)C[C@H]2C)cc1	·	5%	·	-10%	1	·
Cc1ccc(OCC(=O)Nc2ccc(S(=O)(=O)Nc3cc(C)nc(C)n3)cc2)c(Br)c1	-18%	·	-8%	-11%	·	-31%
COc1ccc(C=C2NC(=S)NC2=O)cc1	·	1%	-5%	-1%	-9	16%
CC1=C(C)C(=O)N(c2ccccn2)C1=O	9%	0%	-1%	-13%	4	9%
CCCOc1ccc(/C=C2/C(=O)ON=C2C)cc1OCC	2%	-7%	-2%	-18%	0	50%
CC1(C(=O)NCc2cccc3ccccc23)CCN1C(=O)C1(c2ccccc2)CCCC1 (stereo unspecified)	·	3%[57.1 µM]	·	·	20	·
O=C1c2ccccc2C(=O)N1c1cccc(N2C(=O)c3ccccc3C2=O)n1	·	·	1%	·	·	12%
N#Cc1cc2c(N)c(C(=O)Nc3ccccc3)sc2nc1N	-26%	·	·	·	·	·
O=C(CCCN1C(=O)/C(=C\c2cccs2)SC1=S)Nc1ccc(O)cc1C(=O)O	-29%	-13%	-4%	-9%	?	16%
Oc1ccc(/C=N/Nc2ncnc3nc[nH]c23)cc1	?	-24%	-11%	?	-66*	15%
CCN(CCO)c1nc(SC)nc2c1sc1nc(-c3ccco3)c3c(c12)CCC3	7.1µM*	-13%	?	-15%	20	?
COc1ccc(NC(=O)Cn2c(CCC(=O)O)ccc2-c2ccccc2)cc1Cl	-17%	·	3%	·	·	-1%
O=C(CSc1nc2cc([N+](=O)[O-])ccc2n1-c1ccccc1)NCc1ccc2c(c1)OCO2	10µM*	-6%	-18%	-14%	-10	?
COc1cc(-c2cc(NC(C)=O)c3ncc(-c4ccc(F)cc4)n3c2)cc(OC)c1OC	·	-9%	·	·	-2	·
Cc1ccc(C)c(NC(=O)C(C)N2C(=O)c3ccccc3C2=O)c1 (stereo unspecified)	21%	1%	-6%	-13%	-7	57%
Cc1ccc(Cl)cc1N1CCN(C(=O)c2cn(C3CCCCC3)c(=O)c3c2c2ccccc2n3C)CC1	0%	·	6%	-25%	·	46%
C=CCNC(=O)c1ccccc1NC(=O)Nc1ccccc1	-3%	-6%	-8%	-10%	·	89µM*
CC(C)(C)c1csc(NC(=O)c2cccs2)n1	-7%	1%[57.1 µM]	-8%	?	-9	2%
NCCc1nnc(SCC(=O)Nc2cccc(Cl)c2)o1	25%	9%	?	-10%	10	40µM*
Nc1nc(Nc2ccccc2)nc(NC2CCCCC2)c1[N+](=O)[O-]	-22%	79µM*	-15%	-17%	-12	-27%
CCCCn1c(NS(=O)(=O)c2ccc(C)cc2)c(S(=O)(=O)c2ccccc2)c2nc3ccccc3nc21	-27%[57.1 µM]	-19%	-22%	-29%	-4	10µM*
SMILES	POLB inh	WRN helicase inh	Pol kappa inh	Pol eta inh	PI5P4Ka inh	Pol iota inh
Cc1ccc(-c2cc(C(=O)NCc3cnn(C)c3)c3cc(Br)ccc3n2)cc1	-2%	-15%	-7%	79µM*	13	-29%
CCCCN1C(=O)CC2CCOC21C (stereo unspecified)	·	5%	·	-7%	3	·
O=C(CSc1nc2nn(-c3ccccc3)c(=O)c-2c2n1CCCCC2)c1ccc(O)c(O)c1	·	2.8µM*	4µM*	1.8µM*	-54*	2µM*
Cc1c(N)cc(S(=O)(=O)O)cc1NC(=O)c1cccc([N+](=O)[O-])c1	·	-3%	-22%	28µM*	0	?
O=C(O)c1ccc(N/N=C/c2ccc(-c3ccc(Cl)cc3Cl)o2)cc1	?	-3%	1%	?	1	4%
Cc1cc(C)nc(NN2C(=O)/C(=C/c3ccccc3)SC2=S)n1	6%	7%	-4%	-10%	·	-16%
Cc1noc(/C=C/c2ccco2)c1S(=O)(=O)N1CCC(C(=O)N2CCc3ccccc3C2)CC1	-111%	-22%	-35%	?	·	45µM*
CC(C)c1nnc(NC(=O)c2nc(S(=O)(=O)Cc3ccc(F)cc3)ncc2Cl)s1	89%	-7%	-2%	2%	-10	?
Cc1cccc2nc(Cn3c(=O)n(CCCC(=O)NCc4ccco4)c(=O)c4ccccc43)cc(=O)n12	22µM*	?	0%	?	-14	?
CC1CCN(C2=C(NS(=O)(=O)c3ccc(Br)cc3)C(=O)c3ccccc3C2=O)CC1	35%	-11%	-17%	-12%	-3	7.1µM*
CCOC(=O)CSC1=NC(=O)/C(=C/c2ccc(OC)cc2)S1	1%	50µM*	-3%	-2%	-51*	11%
Nc1nc(N2CCN(C(=O)c3ccco3)CC2)nc2ccccc12	28%	3%	-21%	3%	0	17%
Cc1ccc(N(CC(=O)Nc2ccc(Br)c(C)c2)S(=O)(=O)c2cccs2)cc1	-2%	·	-7%	-5%	·	-5%
Cc1ccccc1Nc1c(-c2ccc(Cl)s2)nc2c(C)cccn12	11µM*	·	-24%	-15%	·	-39%
COC1=CC(=O)C(O)=C(CCCCCCC/C=C/CCCCCCCC2=C(O)C(=O)C=C(OC)C2=O)C1=O	·	35µM*	20µM*	3.5µM*	-75*	7.9µM*
C[n+]1c2n(c3ccccc31)N=C(c1ccc(-c3ccccc3)cc1)CS2	-11%	34%	-3%	-2%	1	3%
Cc1ccc(NC2CCCN(C(=O)CN3C(=O)c4ccccc4C3=O)C2)cc1C (stereo unspecified)	?	3%	-15%	-12%	-2	5%
O=C1N=c2ccc([N+](=O)[O-])cc2=C1c1sc(=O)[nH]c1O	1%	?	89µM*	-19%	-54*	15%
CCCn1c(N)c(N(CCOC)C(=O)c2cc3c(s2)CCCCC3)c(=O)[nH]c1=O	-3%	-14%	-7%	-24%	5	26%
Oc1ccc(/C=N/N(Cc2ccccc2)c2ccccc2)c(O)c1O	6.3µM*	?	-38%	-25%	-76*	39%
O=C(N/N=C/c1ccc([N+](=O)[O-])o1)c1ccc(NS(=O)(=O)c2cccs2)cc1	?	-10%[11.6 µM]	-34%	32µM*	-62*	50µM*
